Measured values published in PubChem BioAssay (NCATS).
Several values for one entry are separate records, joined by “and”; a condition that tells them apart may be missing. Equal entries are not always repeated. Inconclusive results are not listed. Activity calls are given as the source filed them. Unless noted, calls follow the shape of the dose curve; as a rule, active = well fitted curve in the direction sought with a large enough effect; inconclusive = small, poorly fitted or top-dose-only effect, or another doubt; inactive = no such curve, though single readings can be large; an effect the other way counts as inactive or inconclusive.

How the values were obtained:
[1] = target: Glucocorticoid receptor (Homo sapiens) (UniProt P04150); experiment: GR-GFP Redistribution (AID 450;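 active = compounds whose dose series gives a full or clear partial fitted curve of increased nuclear translocation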; also: potency is read from the fitted curve at half-maximal effect); details: U2OS GR-GFP nuclear translocation, laser cytometry, 2 h
Sequence of Glucocorticoid receptor (Homo sapiens) (P04150 whole entry, looked up, the tested form may be a part): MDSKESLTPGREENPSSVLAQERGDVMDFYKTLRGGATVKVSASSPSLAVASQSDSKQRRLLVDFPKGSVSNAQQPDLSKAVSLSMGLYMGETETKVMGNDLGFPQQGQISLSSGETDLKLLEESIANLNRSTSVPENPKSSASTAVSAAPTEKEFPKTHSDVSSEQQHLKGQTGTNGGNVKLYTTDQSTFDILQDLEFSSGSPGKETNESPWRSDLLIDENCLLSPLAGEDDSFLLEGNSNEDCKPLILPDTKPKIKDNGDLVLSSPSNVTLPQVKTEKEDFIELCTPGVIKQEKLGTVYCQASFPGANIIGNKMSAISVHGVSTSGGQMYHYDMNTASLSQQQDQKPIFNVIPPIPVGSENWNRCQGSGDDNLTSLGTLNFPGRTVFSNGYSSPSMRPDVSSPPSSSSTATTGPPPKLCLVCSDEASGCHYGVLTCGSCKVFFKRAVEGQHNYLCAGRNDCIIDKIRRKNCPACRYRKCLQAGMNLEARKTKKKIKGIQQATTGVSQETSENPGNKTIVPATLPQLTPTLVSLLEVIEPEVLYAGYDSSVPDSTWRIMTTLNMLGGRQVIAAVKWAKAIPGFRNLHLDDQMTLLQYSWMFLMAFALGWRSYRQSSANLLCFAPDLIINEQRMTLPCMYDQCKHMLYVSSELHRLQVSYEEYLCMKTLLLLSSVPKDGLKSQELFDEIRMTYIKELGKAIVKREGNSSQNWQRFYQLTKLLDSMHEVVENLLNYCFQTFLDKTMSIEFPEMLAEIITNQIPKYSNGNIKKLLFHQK

[2] = target: Glucocorticoid receptor (Homo sapiens) (UniProt P04150); experiment: GR-EFC Redistribution (AID 451; calls by dose curve; also: potency is read from the fitted curve at half-maximal effect); details: CHO-K1 GR-EFC translocation, beta-gal luminescence, 2 h
Summary of the method: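 CHO-K1 cells stably expressing nuclear-localized β-gal enzyme acceptor and GR fused C-terminally to the enzyme donor fragment; ligand-driven nuclear translocation restores β-gal by complementation. Compounds titrated up to 46 uM final, 2 h at 37 °C; luminescence read.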

[3] = qHTS Assay for Lipid Storage Modulators (AID 1519; calls by dose curve); details: Drosophila S3 cells, BODIPY lipid droplet/cell ratio, laser cytometry, cells loaded with oleic acid
Summary of the method: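 Cells seeded at 5,000 per well were treated with compounds over a concentration series and loaded with oleic acid (400 uM, as added). Lipid droplet fluorescence (488 nm excitation, 500-530 nm channel) was read by laser-scanning cytometry and normalized to 20 uM Triacsin C.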

[4] = target: Ubiquitin carboxyl-terminal hydrolase 1 (Homo sapiens) (UniProt O94782); experiment: Inhibitors of USP1/UAF1: Pilot qHTS (AID 504865); details: purified USP1/UAF1, Ub-rhodamine cleavage fluorescence; series mostly up to 114 µM;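 also: rhodamine fluorescence freed from ubiquitin-rhodamine substrate followed over time; top concentration of the series differs between compounds; % is scaled to controls: 0 for no effect and ±100 for the full control effect; nearly all actives have a fitted effect of over 35% in size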
Sequence of Ubiquitin carboxyl-terminal hydrolase 1 (Homo sapiens) (O94782 whole entry, looked up): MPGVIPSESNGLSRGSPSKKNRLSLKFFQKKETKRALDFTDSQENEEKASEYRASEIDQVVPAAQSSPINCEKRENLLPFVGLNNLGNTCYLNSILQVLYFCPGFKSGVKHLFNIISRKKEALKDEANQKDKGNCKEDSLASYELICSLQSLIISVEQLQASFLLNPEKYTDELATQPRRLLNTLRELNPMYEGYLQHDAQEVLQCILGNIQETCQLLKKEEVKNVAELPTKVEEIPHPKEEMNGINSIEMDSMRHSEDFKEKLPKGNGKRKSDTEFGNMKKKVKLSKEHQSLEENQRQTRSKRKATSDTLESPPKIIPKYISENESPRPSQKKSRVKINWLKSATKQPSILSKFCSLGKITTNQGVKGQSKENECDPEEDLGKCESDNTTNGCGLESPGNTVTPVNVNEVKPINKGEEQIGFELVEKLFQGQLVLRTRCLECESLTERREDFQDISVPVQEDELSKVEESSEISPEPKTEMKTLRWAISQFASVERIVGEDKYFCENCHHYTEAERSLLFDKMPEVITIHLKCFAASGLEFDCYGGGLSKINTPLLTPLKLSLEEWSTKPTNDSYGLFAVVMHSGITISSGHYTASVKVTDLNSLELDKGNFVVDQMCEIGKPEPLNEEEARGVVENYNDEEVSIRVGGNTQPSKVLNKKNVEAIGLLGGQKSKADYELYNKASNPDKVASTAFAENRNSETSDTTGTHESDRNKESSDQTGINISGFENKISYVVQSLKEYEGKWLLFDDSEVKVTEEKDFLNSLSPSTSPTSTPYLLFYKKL
Summary of the method: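 1nM USP1/UAF1 + cpd, 15 min RT; start w/ Ub-Rho 150nM final; kinetic FL 480/540 nm, 6 reads q60 s. Buffer 50mM HEPES pH 7.8, 0.5mM EDTA, 1mM TCEP, 0.01% Tween-20, 0.1 mg/ml BSA.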

[5] = target: DNA dC->dU-editing enzyme APOBEC-3G (Homo sapiens) (UniProt Q9HC16); experiment: qHTS for inhibitors of Vif-A3G interactions: Validation (AID 588379); details: Vif-A3G protein interaction assay; series mostly up to 46.1 µM; also: 0% is about no effect
Sequence of DNA dC->dU-editing enzyme APOBEC-3G (Homo sapiens) (Q9HC16 whole entry, looked up): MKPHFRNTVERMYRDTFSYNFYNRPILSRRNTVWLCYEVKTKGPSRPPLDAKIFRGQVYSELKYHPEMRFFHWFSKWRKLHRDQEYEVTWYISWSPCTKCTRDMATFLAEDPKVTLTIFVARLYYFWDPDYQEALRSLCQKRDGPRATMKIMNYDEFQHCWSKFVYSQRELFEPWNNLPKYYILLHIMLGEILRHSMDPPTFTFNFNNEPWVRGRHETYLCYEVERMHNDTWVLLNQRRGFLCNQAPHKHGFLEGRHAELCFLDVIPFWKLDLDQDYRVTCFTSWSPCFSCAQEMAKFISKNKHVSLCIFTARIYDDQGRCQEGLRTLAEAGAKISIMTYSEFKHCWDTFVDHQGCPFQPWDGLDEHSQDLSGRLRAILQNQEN
Summary of the method: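 Yellow fluorescence (Ex 488, Em 500-530) of Vif-coexpressing HeLa A3G-eYFP cells, scanned by Acumen cytometer, reports blocked A3G degradation. Cells plated at 700/well overnight at 37 deg C before compound addition, then a further overnight compound incubation at 37 deg C.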

[6] = system: Zika virus NS2B-NS3 protease; experiment: Primary screen GU AMC qHTS for Zika virus inhibitors (AID 1347154); details: Zika NS2B-NS3 unlinked protease, AMC fluorogenic substrate; series mostly up to 54.1 µM;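 also: 0% = no-inhibitor control and -100% = no-enzyme control; nearly all actives have a fitted effect of over 70% in size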
Summary of the method: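 Unlinked Zika NS2B hydrophilic domain/NS3 protease domain noncovalent complex (25 nM final) in 10 mM Tris-HCl pH 8.0, 0.01% Tween 20, with AMC peptide substrate. Fluorescence (ex 340, em 450 nm) change over 15 min, room temperature; percent inhibition fitted to 4-parameter Hill equation.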

[7] = Primary qHTS for small molecule stabilizers of the endoplasmic reticulum resident proteome: Secreted ER Calcium Modulated Protein (SERCaMP) assay (AID 1508630); details: SH-SY5Y GLuc-SERCaMP (Gaussia luciferase released on ER calcium loss) secretion, thapsigargin, luminescence; series mostly up to 38.4 µM; also: % is scaled to controls: 0 for no effect and ±100 for the full control effect
Summary of the method: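 The SH-SY5Y reporter protocol was run at 3 concentrations up to 38.3 uM (primary) or 11 concentrations (follow-up): 16 h compound, 100 nM thapsigargin for 4 h, then extracellular luciferase luminescence.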

[8] = target: Mitogen-activated protein kinase 10 (Mus musculus) (UniProt Q61831); experiment: JNK3 AlphaScreen Assay (AID 530; active = well fitted curve in either direction with a large enough effect, not every such curve was filed as active;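 also: kinase came from lysate of stimulated human HepG2 cells; signal reports phosphorylation of biotinylated GST-cJun 1-79 at Ser73 with 10 µM ATP; % is scaled to controls: 0 for no effect and ±100 for the full control effect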); details: JNK3 lysate, c-Jun phosphorylation; series mostly up to 57.1 µM
Summary of the method: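 Biotinylated GST-cJun(1-79) served as substrate for JNK3 in HepG2 lysates stimulated with IL-1beta and TNF-alpha. ATP was 10 uM final, pH 7.6. Ser73 phosphorylation was quantified by AlphaScreen (680 nm excitation).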

[9] = target: 3',5'-cyclic-AMP phosphodiesterase 4B (Homo sapiens) (UniProt Q07343); experiment: qHTS Assay for Inhibitors of PDE-IV (AID 607; active = well fitted activation curve with a large enough effect in the main read-out, with a control signal flat, not every such curve was filed as active; also: % of control where 0% means no effect); details: HEK293 ACTOne CNG channel cells, membrane potential fluorescence; series mostly up to 22.9 µM
Sequence of 3',5'-cyclic-AMP phosphodiesterase 4B (Homo sapiens) (Q07343 whole entry, looked up): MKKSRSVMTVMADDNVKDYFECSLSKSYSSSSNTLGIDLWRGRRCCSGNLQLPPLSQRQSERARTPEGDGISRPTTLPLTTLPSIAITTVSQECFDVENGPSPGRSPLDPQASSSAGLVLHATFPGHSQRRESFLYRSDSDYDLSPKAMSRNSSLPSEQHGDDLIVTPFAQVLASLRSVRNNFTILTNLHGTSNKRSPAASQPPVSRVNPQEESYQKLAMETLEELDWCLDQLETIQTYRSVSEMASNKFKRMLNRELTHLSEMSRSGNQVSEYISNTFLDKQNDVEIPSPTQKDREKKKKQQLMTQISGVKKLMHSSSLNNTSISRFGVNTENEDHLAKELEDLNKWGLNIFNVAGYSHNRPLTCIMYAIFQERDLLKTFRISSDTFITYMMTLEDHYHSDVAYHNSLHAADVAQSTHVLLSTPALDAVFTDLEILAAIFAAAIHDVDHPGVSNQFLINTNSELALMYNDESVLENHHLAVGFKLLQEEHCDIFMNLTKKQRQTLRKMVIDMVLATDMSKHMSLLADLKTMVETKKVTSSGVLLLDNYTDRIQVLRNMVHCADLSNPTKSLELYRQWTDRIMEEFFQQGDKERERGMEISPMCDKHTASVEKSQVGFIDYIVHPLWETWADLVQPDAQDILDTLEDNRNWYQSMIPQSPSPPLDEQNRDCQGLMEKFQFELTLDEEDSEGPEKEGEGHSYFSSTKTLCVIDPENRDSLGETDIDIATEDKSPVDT
Summary of the method: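 Live HEK293 cells with a modified cyclic nucleotide-gated (CNG) channel report intracellular cAMP via membrane-potential dye fluorescence (ex 535/em 590 nm). Endogenous PDE-IV was targeted. Compounds were tested at up to 22.9 uM final; RO 20-1724 100 uM served as control.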

[10] = target: Cytochrome P450 2D6 (Homo sapiens) (UniProt P10635); experiment: qHTS Assay for Inhibitors and Substrates of Cytochrome P450 2D6 (AID 891); details: recombinant CYP2D6, luciferin-ME EGE luminescence; series mostly up to 57.1 µM; also: nearly all actives have a fitted effect of over 60% in size; also: potency is read from the fitted curve at half-maximal effect
Sequence of Cytochrome P450 2D6 (Homo sapiens) (P10635 whole entry, looked up): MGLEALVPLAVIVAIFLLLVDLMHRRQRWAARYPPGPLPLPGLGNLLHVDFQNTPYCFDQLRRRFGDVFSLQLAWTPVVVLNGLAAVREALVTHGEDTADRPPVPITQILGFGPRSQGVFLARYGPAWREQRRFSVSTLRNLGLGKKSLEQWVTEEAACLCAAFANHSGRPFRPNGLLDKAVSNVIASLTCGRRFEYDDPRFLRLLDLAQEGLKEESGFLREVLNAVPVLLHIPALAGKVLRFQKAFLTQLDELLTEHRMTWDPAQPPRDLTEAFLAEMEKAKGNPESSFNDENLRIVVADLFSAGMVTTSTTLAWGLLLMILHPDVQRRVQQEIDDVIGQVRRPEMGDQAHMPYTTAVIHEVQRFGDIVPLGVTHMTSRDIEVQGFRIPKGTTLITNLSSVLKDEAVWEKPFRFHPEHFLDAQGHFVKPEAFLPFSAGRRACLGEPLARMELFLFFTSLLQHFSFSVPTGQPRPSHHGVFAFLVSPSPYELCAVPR
Summary of the method: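 Luminescent read-out of luciferin formed by 5 nM human CYP2D6 demethylating 30 uM Luciferin-ME EGE (Km level) over 60 min at room temperature after NADPH regeneration addition. Data normalized to full inhibition by 1.43 uM quinidine.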

[11] = AP1 Signaling Pathway (AID 357; active = well fitted curve in either direction with a large enough effect, not every such curve was filed as active;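 also: ME-180 reporter cells stimulated with EGF at its EC50 level; % is scaled to controls: 0 for no effect and ±100 for the full control effect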); details: ME-180 (cervical carcinoma) AP-1-bla reporter, EGF-induced, beta-lactamase ratio, 5 h; series mostly up to 38 µM
Summary of the method: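 Read-out was the 460nm/530nm emission ratio (excitation 405nm) after CCF4 loading for 2.5 hours at room temperature. Cells carried an AP-1-driven beta-lactamase reporter, were stimulated with EC50 EGF plus compound for 5 hours, and AC50 values came from titrations.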

[12] = target: Cytochrome P450 1A2 (Homo sapiens) (UniProt P05177); experiment: p450-cyp1a2 (AID 410; calls by dose curve;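 also: -100% = full effect of reference inhibitor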); details: recombinant CYP1A2, luciferin-ME demethylation, luminescence; series mostly up to 57 µM
Sequence of Cytochrome P450 1A2 (Homo sapiens) (P05177 whole entry, looked up): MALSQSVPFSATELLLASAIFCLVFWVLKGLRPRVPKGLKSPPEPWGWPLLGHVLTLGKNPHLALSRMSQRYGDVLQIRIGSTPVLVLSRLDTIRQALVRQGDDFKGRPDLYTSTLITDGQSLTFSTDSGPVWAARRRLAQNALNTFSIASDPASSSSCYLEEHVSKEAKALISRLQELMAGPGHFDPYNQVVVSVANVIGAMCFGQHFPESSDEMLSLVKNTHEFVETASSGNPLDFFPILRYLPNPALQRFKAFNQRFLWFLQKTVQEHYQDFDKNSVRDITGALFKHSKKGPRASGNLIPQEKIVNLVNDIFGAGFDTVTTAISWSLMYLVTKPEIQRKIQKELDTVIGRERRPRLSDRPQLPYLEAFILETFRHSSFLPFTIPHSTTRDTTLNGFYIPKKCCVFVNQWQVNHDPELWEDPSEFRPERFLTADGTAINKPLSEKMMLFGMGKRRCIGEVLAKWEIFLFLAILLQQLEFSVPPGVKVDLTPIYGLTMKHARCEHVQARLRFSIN
Summary of the method: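 20nM CYP1A2, 100uM Luciferin-ME (=Km), 100mM KPO4; cpd 10 min RT; +NADPH regen, 60 min RT; stop/detect 20 min; luminescence. Normalized to furafylline 57 uM = full inhibition.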

[13] = NFAT Signaling Pathway (AID 444; active = well fitted curve in either direction with a large enough effect, not every such curve was filed as active;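 also: carbachol stimulus at about its EC50 of 1 µM final; % is scaled to controls: 0 for no effect and ±100 for the full control effect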); details: Jurkat NFAT-bla M1, carbachol, beta-lactamase ratio, 5 h
Summary of the method: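 Jurkat cells carrying an NFAT-driven β-lactamase reporter and co-transfected muscarinic M1 receptor were treated with compound plus carbachol (1 uM final, an EC50 level) for 5 h at 37 °C. CCF4 loading followed for 1 h at RT; 460/530 nm ratio gave %activity.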

[14] = target: Cytochrome P450 2C19 (Homo sapiens) (UniProt P33261); experiment: qHTS Assay for Inhibitors and Substrates of Cytochrome P450 2C19 (AID 899); details: recombinant CYP2C19, luciferin-H EGE luminescence; series mostly up to 57.1 µM; also: nearly all actives have a fitted effect of over 60% in size; also: potency is read from the fitted curve at half-maximal effect
Sequence of Cytochrome P450 2C19 (Homo sapiens) (P33261 whole entry, looked up): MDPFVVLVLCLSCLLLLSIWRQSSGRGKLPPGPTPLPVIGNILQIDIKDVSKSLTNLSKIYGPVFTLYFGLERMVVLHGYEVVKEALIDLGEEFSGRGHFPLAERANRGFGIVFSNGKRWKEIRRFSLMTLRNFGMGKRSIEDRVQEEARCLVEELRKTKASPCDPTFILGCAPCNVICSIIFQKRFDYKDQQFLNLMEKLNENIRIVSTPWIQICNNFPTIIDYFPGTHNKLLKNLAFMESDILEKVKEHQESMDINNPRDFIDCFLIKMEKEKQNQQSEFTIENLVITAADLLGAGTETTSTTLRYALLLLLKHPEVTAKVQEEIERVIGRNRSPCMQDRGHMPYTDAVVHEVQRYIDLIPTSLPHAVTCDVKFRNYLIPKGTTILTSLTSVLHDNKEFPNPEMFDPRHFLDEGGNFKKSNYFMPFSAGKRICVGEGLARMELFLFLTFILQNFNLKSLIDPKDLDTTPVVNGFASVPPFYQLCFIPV
Summary of the method: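 In 50mM KPO4, the reaction held 5nM enzyme and KM-level (10uM) Luciferin-H EGE; it ran 60 min at 37C after NADPH regeneration and a 10 min compound preincubation. Luminescence values were scaled to 57uM ketoconazole as complete inhibition.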

[15] = target: Pyruvate kinase (Leishmania mexicana) (UniProt Q27686); experiment: qHTS Validation Assay for Inhibitors of Leishmania Mexicana Pyruvate Kinase (AID 945);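 also: 0% = DMSO only neutral control wells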; details: purified L. mexicana pyruvate kinase, enzyme activity, E451W mutant enzyme; series mostly up to 57.5 µM
Summary of the method: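 An endpoint luciferase assay: 0.2 nM LmPYK E451W turns over 0.5 mM PEP with 0.1 mM ADP for 1 h at room temperature, pH 7.2, before PKLight addition. Values are normalized to DMSO-only wells.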

[16] = target: Pyruvate kinase PKM (Homo sapiens) (UniProt P14618); experiment: qHTS Assay for Activators of Human Muscle Pyruvate Kinase (AID 954; active = well fitted curve in the direction sought with a large enough effect, not every such curve was filed as active;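 also: 0% = uninhibited enzyme and -100% = no enzyme or full thiadiazolimine inhibition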); details: purified human muscle pyruvate kinase, luciferase-coupled luminescence, 1 h; series mostly up to 57.5 µM
Summary of the method: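 Screening used highly purified human pyruvate kinase M2 under submaximal activity, with PEP at its Km and ADP below Km. After an hour at room temperature, ATP was read by luciferase luminescence.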

[17] = target: Alpha-galactosidase (Coffea arabica) (UniProt Q42656); experiment: Counterscreen for Glucocerebrosidase Inhibitors: qHTS Assay for Coffee Bean alpha-Galactosidase at pH 4.5 (AID 957); details: purified coffee bean alpha-galactosidase, fluorogenic substrate; series mostly up to 76.9 µM;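 also: plate controls were enzyme alone for no effect and no enzyme for full effect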
Sequence of Alpha-galactosidase (Coffea arabica) (Q42656 whole entry, looked up): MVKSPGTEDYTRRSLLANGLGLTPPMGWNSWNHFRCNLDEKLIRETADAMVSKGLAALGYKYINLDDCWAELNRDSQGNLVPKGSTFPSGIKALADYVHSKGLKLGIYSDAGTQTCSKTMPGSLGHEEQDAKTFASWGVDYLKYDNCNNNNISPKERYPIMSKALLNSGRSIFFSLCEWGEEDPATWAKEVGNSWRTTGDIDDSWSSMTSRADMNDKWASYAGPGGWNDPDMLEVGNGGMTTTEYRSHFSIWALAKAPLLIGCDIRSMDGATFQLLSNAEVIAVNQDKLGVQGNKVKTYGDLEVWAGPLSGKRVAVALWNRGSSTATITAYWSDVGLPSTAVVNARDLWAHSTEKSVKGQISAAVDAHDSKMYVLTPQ
Summary of the method: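 Fluorogenic read-out: 4-methylumbelliferone at Ex 365/Em 440 nm after NaOH/glycine stop (pH 10). Enzyme 2 nM, 4-MU-alpha-galactoside 80 uM, citrate buffer pH 4.5, 20 min RT; normalized to no-enzyme and enzyme controls.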

[18] = target: Alpha-galactosidase A (Homo sapiens) (UniProt P06280); experiment: Counterscreen for Glucocerebrosidase Inhibitors: qHTS Assay for Human alpha-Galactosidase at pH 4.5 (AID 992); details: purified enzyme, fluorogenic substrate; series mostly up to 76.9 µM; also: 0% is about no effect
Sequence of Alpha-galactosidase A (Homo sapiens) (P06280 whole entry, looked up): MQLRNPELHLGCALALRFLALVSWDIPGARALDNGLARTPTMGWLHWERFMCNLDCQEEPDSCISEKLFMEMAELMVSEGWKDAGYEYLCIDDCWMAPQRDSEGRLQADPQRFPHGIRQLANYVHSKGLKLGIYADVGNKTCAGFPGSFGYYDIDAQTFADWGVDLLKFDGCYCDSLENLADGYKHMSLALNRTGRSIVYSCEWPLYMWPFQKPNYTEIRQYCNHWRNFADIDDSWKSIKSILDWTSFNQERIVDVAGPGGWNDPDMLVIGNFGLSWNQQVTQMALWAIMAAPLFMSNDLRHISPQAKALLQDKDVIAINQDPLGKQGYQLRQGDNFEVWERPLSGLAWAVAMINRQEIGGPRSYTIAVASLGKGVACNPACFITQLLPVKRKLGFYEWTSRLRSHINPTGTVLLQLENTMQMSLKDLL
Summary of the method: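 Each compound is preincubated briefly with 2 nM enzyme before substrate addition (80 uM); plates then sit 20 min at ambient temperature, are quenched with 1M NaOH/1M glycine, and read fluorometrically.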

[19] = target: alpha-glucosidase (Oryza sativa, rice) (UniProt Q653V4); experiment: Counterscreen for Glucocerebrosidase Inhibitors: qHTS Assay for Rice alpha-Glucosidase at pH 5.0 (AID 997); details: rice alpha-glucosidase enzyme activity; series mostly up to 76.9 µM;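 also: 0% = full activity with enzyme and -100% = basal without enzyme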
Summary of the method: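 Endpoint fluorogenic assay at pH 5.0: compounds (0.7 nM to 77 uM) titrated against 4 nM rice enzyme and 400 uM 4-MU-alpha-glucoside for 20 min at room temperature; NaOH/glycine stop, read ex 365/em 440 nm, Hill-fitted AC50.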

[20] = target: Alpha-galactosidase (Coffea arabica) (UniProt Q42656); experiment: Counterscreen for Glucocerebrosidase Inhibitors: qHTS Assay for Coffee Bean alpha-Galactosidase at pH 5.9 (AID 998); details: coffee bean alpha-galactosidase enzyme assay; series mostly up to 76.9 µM;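 also: plate controls were uninhibited enzyme for no effect and no-enzyme basal signal for full effect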
Summary of the method: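 In 50 mM citric acid pH 5.9 with 0.005% Tween-20, coffee bean enzyme hydrolyses 80 uM 4-MU alpha-D-galactopyranoside over 20 min at RT. Activity is normalized to controls; AC50 comes from Hill-modelled concentration-response data.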

[21] = measured here: cell count channel max response
[22] = measured here: lipid channel max response

Cc1ccc(C[N+](C)(C)C)o1
30.2%: max response [3, 22]
20.9%: max response [3, 21]
inactive: Potency [1] > 46 µM | Potency [2] > 46 µM | activity change, negative = inhibition ([3]; at 57.5 µM (top of the series)) 4.98% | Potency [4] | Potency [5] | Potency [6] | Potency [7]

CC(C)[C@@H]1CN[C@H](C(=O)O)[C@@H]1CC(=O)O
17.2%: max response [3, 22]
14.8%: max response [3, 21]
inactive: Potency [1] > 46 µM | outcome [8] | activity change, negative = inhibition ([3]; at 57.5 µM (top of the series)) 5.36% | Potency [4] | Potency [5] | Potency [6] | Potency [7]

C[C@](N)(CCP(=O)(O)O)C(=O)O
-20.7%: max response [3, 22]
-23.4%: max response [3, 21]
inactive: Potency [1] > 46 µM | Potency [2] > 46 µM | outcome [8] | activity change, negative = inhibition ([3]; at 57.5 µM (top of the series)) 6.09% | Potency [4] | Potency [5] | Potency [6] | Potency [7]

CC(C)NC[C@H](O)c1ccc(N)c(C#N)c1
17.3%: max response [3, 21]
26.1%: max response [3, 22]
inactive: Potency [1] > 46 µM | Potency [2] > 46 µM | outcome [8] | activity change, negative = inhibition ([3]; at 57.5 µM (top of the series)) 11.2% | Potency [4] | Potency [5] | Potency [6] | Potency [7]

CCCN[C@@H]1CCc2c(OC)cccc2[C@@H]1C
-24%: max response [3, 22]
active: Potency [10] 0.251 µM
-20.9%: max response [3, 21]
inactive: Potency [1] > 46 µM | Potency [2] > 46 µM | Potency [9] | activity change, negative = inhibition ([3]; at 57.5 µM (top of the series)) -0.687% | Potency [4] | Potency [5] | Potency [6] | Potency [7]

N[C@H](CP(=O)(O)O)C(=O)O
12.7%: max response [3, 21]
11.5%: max response [3, 22]
inactive: outcome [11] | Potency [12] | activity change, negative = inhibition ([13]; at 38 µM (top of the series)) 5.18% | Potency [1] > 46 µM | Potency [2] > 46 µM | Potency [10] | Potency [14] | outcome [15] | outcome [16] | outcome [17] | outcome [18] | outcome [19] | outcome [20] | activity change, negative = inhibition ([3]; at 57.5 µM (top of the series)) -5.82% | Potency [5] | Potency [6] | Potency [7]

Cc1nc(N)sc1CCN
inactive: Potency [1] > 46 µM | activity change, negative = inhibition ([3]; at 57.5 µM (top of the series)) 3.05% | Potency [4] | Potency [5] | Potency [6] | Potency [7]
-2.18%: max response [3, 22]
-8.41%: max response [3, 21]

c1ccc2c(c1)OC[C@@H](C1=NCCN1)O2
active: Potency [10] 0.631 µM | Potency [14] 7.94 µM
inactive: Potency [12] | activity change, negative = inhibition ([13]; at 17.2 µM (top of the series)) -9.57% | activity change, negative = inhibition ([13]; at 38 µM (top of the series)) -27.1% | Potency [1] > 46 µM and > 20.6 µM | outcome [8] | Potency [9] | outcome [15] | outcome [16] | outcome [17] | outcome [18] | outcome [19] | outcome [20] | activity change, negative = inhibition ([3]; at 25.7 µM (top of the series)) 1.16% | Potency [4] | Potency [5] | Potency [6] | Potency [7]
-0.675%: max response [3, 21]
-5.05%: max response [3, 22]
